Source: PubChem BioAssay (NCI)
About 83,000 compounds went through this panel and 20% of them were active in at least one assay; those are over-represented in the sample as a whole.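 48-hour exposure, single concentration, 96-well plates; percent growth endpoint where 0 means no net growth. Active: below 10.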 Unmarked numbers belong to inactive results. Activity calls are given as the source filed them.

Tests used:
Experiment in all cases: NCI-60 one-dose screen, 48 h (100 = growth as untreated, 0 = no growth, -100 = all killed)
Conditions in all cases: 10 µM unless noted
[1] = tested on: HCT-15 colon
[2] = tested on: HT29 colon
[3] = tested on: SNB-75 CNS
[4] = tested on: SNB-19 CNS
[5] = tested on: PC-3 prostate
[6] = tested on: SK-MEL-5 melanoma
[7] = tested on: UACC-62 melanoma
[8] = tested on: LOX IMVI melanoma
[9] = tested on: SK-MEL-28 melanoma
[10] = tested on: SK-MEL-2 melanoma
[11] = tested on: EKVX NSCLC
[12] = tested on: SN12C renal
[13] = tested on: UO-31 renal
[14] = tested on: TK-10 renal
[15] = tested on: ACHN renal
[16] = tested on: CAKI-1 renal
[17] = tested on: CCRF-CEM leukemia
[18] = tested on: MOLT-4 leukemia
[19] = tested on: U251 CNS
[20] = tested on: A498 renal

Structure (SMILES)	growth [1]	growth [2]	growth [3]	growth [4]	growth [5]	growth [6]	growth [7]	growth [8]	growth [9] [%]	growth [10]	growth [11] [%]	growth [12]	growth [13]	growth [14] [%]	growth [15]	growth [16] [%]	growth [17]	growth [18]	growth [19] [%]	growth [20]
O=C(Nc1ccc(Cl)cc1)c1cc(NCc2cc(O)ccc2O)ccc1O	68.5%	88.6%	101%	91.4%	45.2%	82.9%	65.5%	84.3%	99.2	78.8%	94.1	76.1%	52.2%	97.3	89.6%	99.5	5.54% (active)	59.8%	–	–
Cc1ccc(-n2c3c(c(-c4ccccc4)c2-c2ccccc2)C2=NCCN2C=N3)cc1	81.3%	88%	70.5%	88.5%	76.8%	68.1%	75.1%	93.6%	110	99.3%	80.8	85%	68.9%	144	96.4%	72.9	98.5%	92.9%	–	–
COc1cccc(C(=O)NNc2nc(Cl)nc(N3CCN(C(c4ccccc4)c4ccccc4)CC3)n2)c1	13.3%	20.3%	89.3%	77.4%	34.3%	91.2%	–	2.99% (active)	89.1	79.1%	89.6	70.9%	93.4%	97.8	54.6%	68.7	-5.32% (active)	4.48% (active)	100	–
Cc1ccc(C(=O)/C(=C\c2ccc([N+](=O)[O-])cc2)S(=O)Cc2ccc(Cl)cc2)cc1 (centres undefined)	10.8%	-51.1% (active)	75.5%	46.8%	6.38% (active)	78.5%	5.87% (active)	-26.5% (active)	46.6	72.7%	82.4	-15.6% (active)	3.42% (active)	50.3	12.7%	59.7	4.88% (active)	7.82% (active)	–	77.6%
O=C1c2ccccc2C(=O)c2c([N+](=O)[O-])ccc(Cl)c21	75.9%	39.4%	96.4%	99.1%	82.4%	97.9%	96.5%	55.4%	106	107%	113	97.5%	76.6%	87.6	85.5%	39.4	63.2%	86.2%	–	105%
COc1cc(C2C3=C(COC3=O)N(CCO)c3cc4c(cc32)OCO4)cc(OC)c1OC (centres undefined)	18.1%	0.994% (active)	51%	-2.19% (active)	19.6%	-42.2% (active)	22.2%	26.1%	44.7	24.7%	35.2	16.8%	45.8%	54.4	40.1%	50.6	–	–	–	-19.6% (active)
c1ccc2c(-c3c[nH]c4ccccc34)c3c(cc2c1)[nH]c1ccccc13	47%	72.5%	38.4%	90.9%	69.9%	67.3%	–	60.1%	75.3	50.6%	77.4	80.8%	58.3%	94.1	62.1%	–	43.9%	38.2%	70.1	–
Cc1nc2ccc(Cl)cn2c1-c1nnc(SCc2ccc([N+](=O)[O-])cc2)o1	60.3%	83.9%	39.8%	39.8%	74%	43.8%	–	69.3%	40.2	84.9%	65.3	48.4%	39.5%	91.3	31.3%	65.7	116%	93.7%	–	48.7%
CC1(C)CC(O)CCCCCCOc2c(CN)cccc2NC(=O)c2nc(cnc2N)-c2ccc(cc2)S1(=O)=O (centres undefined)	-14.4% (active)	9.7% (active)	53.7%	8.06% (active)	22.6%	-31.7% (active)	41.3%	13%	43.4	25.4%	86.2	20.1%	27.8%	34.7	24.7%	18.1	-8.71% (active)	2.43% (active)	–	–
COc1ccc(-c2cnc3c(-c4cccc5ncccc45)cnn3c2)cc1	71.6%	43.5%	-13.1% (active)	5.29% (active)	50.6%	22.3%	54.2%	72.4%	58.1	76.1%	80	37.8%	55.4%	61.7	7.66% (active)	32.2	98.4%	–	–	16.1%
CCOc1ccc(/C=N/Nc2cc(C)nc3ccc(Br)cc23)cc1	57.9%	100%	99.9%	99.7%	81.4%	84.9%	–	84.4%	91.6	117%	83.5	82.6%	73.4%	112	96.3%	95.2	38.9%	76.2%	77.5	–
NC1[C@H](c2c[nH]c3ccccc23)c2c([nH]c3ccccc23)[C@H]1c1c[nH]c2ccccc12 (some centres undefined)	84.8%	97.6%	97.2%	95.2%	78.3%	85.2%	72.5%	90.1%	103	98.2%	85.1	88.9%	80.2%	119	88%	84.8	94.5%	80.6%	–	–
COc1cc(/C(C)=C(\c2ccc(Cl)cc2)c2ccc(OCCN3CCCC3)cc2)ccc1F	7.9% (active)	8.92% (active)	84.2%	79.8%	53%	49.9%	58%	46%	69.3	98.8%	74	70.2%	39.7%	69.3	83.1%	65.2	37.6%	–	–	–
O=C(Cn1c[n+](CC(=O)c2ccc(-c3ccccc3)cc2)c2ccccc21)Nc1cccc2cccnc12	95.9%	7.47% (active)	-6.7% (active)	7.73% (active)	12.9%	-35.1% (active)	–	-45.5% (active)	21.2	19.4%	47.6	14.9%	67.9%	88.5	90.1%	44.8	10.5%	11.4%	20.6	–
CN1CCN(CCNc2nccc(-c3c(-c4cccc(O)c4)nc4sccn34)n2)S1(=O)=O	50.6%	43.9%	54.2%	115%	68.5%	33%	3.85% (active)	23.8%	15	-24.9% (active)	99.1	70.3%	56.2%	94.1	37.4%	61.8	76.7%	–	–	119%
